The structures appear in SMILES notation. Inconclusive results are not listed. Where a call stands in place of a potency, no number is given. The source made the active and inactive calls. Calls follow the shape of the dose curve; as a rule, active = well fitted cell-killing curve with a large enough effect; inconclusive = small, poorly fitted or top-dose-only effect; inactive = flat fitted curve, though single readings scatter.

This assay can be described thus: Cell Viability - LYMP1-003 - Assay at 40 hr (AID 964). Also: nearly all actives have a fitted effect of over 60% in size. The following applies: LYMP1-003 lymphoblastoid viability; series mostly up to 92.2 µM. The text has this: NIH Chemical Genomics Center [NCGC]
NIH Molecular Libraries Screening Centers Network [MLSCN]
National Institutes of Environmental Health Sciences [NIEHS]
National Toxicology Program [NTP]
We have developed a 1536-well cell-based assay for quantitative high throughput screening (qHTS) against a number of cell lines to determine in vitro cytotoxicity of small molecules. This particular assay uses a human lymphoblastoid cell line (LYMP1-003) purchased from Coriell Institute for Medical Research.
NCGC Assay Protocol Summary:
The CellTiter-Glo luminescent cell viability assay (Promega) is a homogeneous method to measure the number of viable cells in culture. The end point readout of this assay is based on quantitation of intracellular ATP, an indicator of metabolic activity, using the luciferase reaction. Luciferase catalyzes the oxidation of beetle Luciferin to oxyluciferin and light in the presence of ATP. The luminescent signal is proportional to amount of ATP present.
Using the CellTiter-Glo luminescent cell viability assay, the amount of cellular ATP was measured in the lymphoblastoid cell line with complete culture medium following compound treatment for 40 hours. The assay was performed in opaque white Kalypsys 1536-well plates. In the screen, tetraoctylammonium bromide was used as positive control. Library compounds were measured for their ability to cause acute toxicity in the cell line, as reflected by a decrease in intracellular ATP levels, in a concentration-dependent manner. […] AC50 values were determined from concentration-response data modeled with the standard Hill equation.
qHTS protocol for CellTiter Glo lymphoblastoid cellular assay
[Step] [Parameter] [Value] [Description]
1. Reagent; 5 uL; 2500 lymphoblastoid cells/well
2. Time; 5 hr; 37 C incubation
4. Controls; 23 nL; Tetraoctylammonium bromide 6.4pM to 92 uM
5. Time; 40 hr; 37 C incubation
6. Reagent; 5 uL; CellTiter Glo reagent
7. Time; 30 min; Room Temperature
8. Detection; Luminescence; Viewlux plate reader
Keywords: cell viability, cytotoxicity, lymphoblastoid cell line, luminescence, NTPHTS, NTPHTS_NCGC, NIEHS, DSSTox, MLSMR, MLSCN, NIH Roadmap, qHTS, NCGC
For `CCOC(=O)CBr`, the Potency entry was “inactive”. The value for `Cc1ccccc1[N+](=O)[O-]` was “inactive”. Turning to `N#CC(O)c1ccccc1` (stereo not given), the Potency result was “inactive”.

For `C[N+](=O)[O-]`, the Potency result is “inactive”. In the case of `[N-]=[N+]=[N-]`, the Potency result was “inactive”. On to `Oc1ccc(Cl)c(Cl)c1Cl`, for which the Potency entry was “inactive”.

`CCCCCCCCCCCCCl`: the Potency result was “inactive”. In the case of `CC(C)(OOC(C)(C)c1ccccc1)c1ccccc1`, the Potency result was “inactive”. For the compound `C1CC2OC2CC1C1CO1` (stereo not given), the Potency result is “inactive”. With `C=CCCC#N`, the Potency result is “inactive”.

As to `C=CC(=O)OCC(C)C`, the Potency entry was “inactive”. The value for `Nc1ccccc1-c1ccccc1` was “inactive”; that for `CCBr` was “inactive”; that for `ClCCOCOCCCl` was “inactive”. `c1ccc(P(c2ccccc2)c2ccccc2)cc1`: the Potency result was “inactive”. The value for `Clc1ccccc1` was “inactive”; that for `CC(C)(Cl)Cl` was “inactive”. Regarding `Clc1ccc(Cl)c(Cl)c1`, the Potency entry is “inactive”. Consider `Oc1cc(Cl)c(Cl)c(Cl)c1Cl`, for which the Potency entry was “inactive”.

With `C=CC=O`, the Potency result is “inactive”. Regarding `Oc1cccc(Cl)c1`, the Potency entry was “inactive”. In the case of `ClCc1ccccn1` it was “inactive”. The value for `Nn1cnnc1` was “inactive”. On to `Cc1ccc(N=C=O)cc1N=C=O`, for which the Potency entry was “inactive”. Regarding `c1ccc(C2CO2)cc1` (stereo not given), the Potency result is “inactive”. Take `Clc1ccc(C(Cl)(Cl)Cl)cc1Cl`: the Potency entry was “inactive”. With `O=[N+]([O-])c1cccc(O)c1`, the Potency result was “inactive”. For the compound `O=C(O)C(Br)CBr` (stereo not given), the Potency result was “inactive”. The value for `COC(=O)c1ccccc1N` was “inactive”; that for `CCCCCc1cc(O)cc(O)c1` was “inactive”; that for `C=C(Cl)CSC(=S)N(CC)CC` was “inactive”. For the compound `ClC=CCl`, the Potency result is “inactive”. In the case of `Clc1cccc(Cl)c1`, the Potency entry was “inactive”.

Turning to `CC(C)OS(C)(=O)=O`, the Potency result is “inactive”. For `Nc1ccc(-c2ccc(N)cc2)cc1`, the Potency entry was “inactive”. The value for `Nc1ccc(Cc2ccc(N)cc2)cc1` was “inactive”; that for `[O-][Cl+]O` was “inactive”.

Regarding `O=[N+]([O-])c1ccc(Cl)c(Cl)c1Cl`, the Potency entry was “inactive”. Turning to `Oc1cc(Cl)cc(Cl)c1`, the Potency result is “inactive”. For `ClCc1ccccc1`, the Potency entry was “inactive”.
